Among all 290,000 compounds or so, about 3,000 (1%) were called active. Rule as the data show it: active = inhibition mostly above about 36% (no sharp cut-off); inactive = mostly below about 34%. The full list was thinned out, with actives kept by preference.
experiment: inhibition of NOD1-driven NF-kB reporter – cell-based, luminescence, uHTS, primary screen (AID 1578); conditions: NOD1-driven NF-kB luciferase reporter cells, at 4 µM, active compounds read high;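 also: HEK-293T reporter cells stimulated with the NOD1 agonist gamma-tri-DAP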

Compound | inhibition
Cc1cccc(N2C(=O)NC(=O)C3(Cc4cc(C)ccc4N(C)C3)C2=O)c1 (configuration not stated) | 11% (inactive)
CCOc1cc2c(cc1OCC)-n1cccc1C(c1ccc(OC)cc1)NC2 (configuration not stated) | -5.9% (inactive)
COc1cc2c(cc1OC)-c1c3c(cc4c1[C@@H](C2)N(C)CC4)OCO3 | -23.9% (inactive)
NC1=C([N+](=O)[O-])C(c2ccc3c(c2)OCO3)c2c(c3ccccc3oc2=O)O1 (configuration not stated) | -6% (inactive)
COCc1ccc(CN2CCCC(C(=O)c3sccc3C)C2)o1 (configuration not stated) | -44.8% (inactive)
CCN(CC)CCCN=Cc1c(O)n(CCc2ccc(F)cc2)c(=O)[nH]c1=O | 19.7% (inactive)
Cc1cccc(N2CCN(CCc3ccccc3)CC2)c1C | 11.9% (inactive)
Cc1cc(N2CCCCC2)ccc1C=C1C(=O)N(C)C(=S)N(C)C1=O | -10.1% (inactive)
c1cncc(C2CCCCN2)c1 (configuration not stated) | -6.3% (inactive)
CC#CP(=O)(OC)C(O)(CF)c1ccccc1 (configuration not stated) | -41.2% (inactive)
COc1ccc(CC2(CCc3ccncc3)C(=O)NC(=O)NC2=O)cc1 | -26.1% (inactive)
CCCCCCCCN=Cc1c(O)[nH]c(=O)[nH]c1=O | -1.5% (inactive)
CCN(CC)CCN=Cc1c(O)n(Cc2ccco2)c(=O)[nH]c1=O | -5.5% (inactive)
O=Cc1cn(Cc2ccccc2F)c2ccccc12 | 30.3% (inactive)
CN(Cc1ccccc1)Cc1ccccc1OC(=O)N(C)C | 2.4% (inactive)
Cc1ccc(N2C(=O)NC(=O)/C(=C/C=C/c3ccco3)C2=O)cc1 | 87.4% (active)
C/C(=C\c1ccc(N(C)C)cc1)[N+](=O)[O-] | 41.9% (inactive)
Cc1cc(C)n(-c2ccc(NN=C(C#N)C#N)cc2)n1 | 41.2% (active)
CCc1ccc(N2C(=O)NC(=O)/C(=C\C=C\c3ccco3)C2=O)cc1 | 89.4% (active)
CC1CCCCN1Cc1c[nH]c2ccccc12 (configuration not stated) | -3.8% (inactive)
O=C(CSC1c2ccccc2-c2ccccc21)N/N=C/c1ccccc1C(=O)O | -22.4% (inactive)
C[C@H]1C[C@@H](C)C(=O)[C@@H]([C@H](O)CC2CC(=O)NC(=O)C2)C1 | 88% (active)

Source: PubChem BioAssay AID1578 (Sanford-Burnham Center for Chemical Genomics, 2009)
